# Legend:
# [1] = target: Dual specificity protein kinase CLK3 (Homo sapiens) (UniProt P49761); details: at 1 µM;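 further: each value is the mean inhibition of CLK3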
# [2] = target: Dual specificity tyrosine-phosphorylation-regulated kinase 1A (Homo sapiens) (UniProt Q13627); details: at 0.1 µM
# [3] = target: Dual specificity tyrosine-phosphorylation-regulated kinase 1A (Homo sapiens) (UniProt Q13627); details: at 1 µM
# [4] = target: Dual specificity tyrosine-phosphorylation-regulated kinase 1B (Homo sapiens) (UniProt Q9Y463); details: at 0.1 µM
# [5] = target: Dual specificity tyrosine-phosphorylation-regulated kinase 1B (Homo sapiens) (UniProt Q9Y463); details: at 1 µM
# [6] = target: T1, Dual specificity tyrosine-phosphorylation-regulated kinase 2 (Homo sapiens) (UniProt Q92630); details: at 0.1 µM
# T1 sequence (whole entry): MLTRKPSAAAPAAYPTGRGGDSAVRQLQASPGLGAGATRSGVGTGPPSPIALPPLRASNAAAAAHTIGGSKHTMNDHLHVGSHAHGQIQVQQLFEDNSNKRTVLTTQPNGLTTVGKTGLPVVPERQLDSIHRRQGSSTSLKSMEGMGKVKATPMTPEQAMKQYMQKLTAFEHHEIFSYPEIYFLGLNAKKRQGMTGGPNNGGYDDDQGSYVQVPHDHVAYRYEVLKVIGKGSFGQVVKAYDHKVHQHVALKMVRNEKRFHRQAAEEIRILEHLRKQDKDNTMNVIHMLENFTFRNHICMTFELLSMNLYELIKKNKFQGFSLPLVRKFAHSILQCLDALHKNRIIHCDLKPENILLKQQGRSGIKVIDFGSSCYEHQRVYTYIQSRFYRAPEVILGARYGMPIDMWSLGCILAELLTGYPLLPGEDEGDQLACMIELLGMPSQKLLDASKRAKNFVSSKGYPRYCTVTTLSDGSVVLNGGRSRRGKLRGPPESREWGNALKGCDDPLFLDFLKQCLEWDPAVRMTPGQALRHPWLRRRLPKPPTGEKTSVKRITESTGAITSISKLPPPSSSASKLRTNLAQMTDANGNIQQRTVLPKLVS
# [7] = target: T1, Dual specificity tyrosine-phosphorylation-regulated kinase 2 (Homo sapiens); details: at 1 µM
# [8] = target: Glycogen synthase kinase-3 alpha (Homo sapiens) (UniProt P49840); details: at 0.1 µM
# [9] = target: Glycogen synthase kinase-3 alpha (Homo sapiens) (UniProt P49840); details: at 1 µM
# [10] = target: Glycogen synthase kinase-3 beta (Homo sapiens) (UniProt P49841); details: at 0.1 µM
# [11] = target: Glycogen synthase kinase-3 beta (Homo sapiens) (UniProt P49841); details: at 1 µM
# [12] = target: Homeodomain-interacting protein kinase 1 (Homo sapiens) (UniProt Q86Z02); details: at 0.1 µM
# [13] = target: Homeodomain-interacting protein kinase 1 (Homo sapiens) (UniProt Q86Z02); details: at 1 µM
# [14] = target: T2, Homeodomain-interacting protein kinase 4 (Homo sapiens) (UniProt Q8NE63); details: at 0.1 µM
# T2 sequence (whole entry): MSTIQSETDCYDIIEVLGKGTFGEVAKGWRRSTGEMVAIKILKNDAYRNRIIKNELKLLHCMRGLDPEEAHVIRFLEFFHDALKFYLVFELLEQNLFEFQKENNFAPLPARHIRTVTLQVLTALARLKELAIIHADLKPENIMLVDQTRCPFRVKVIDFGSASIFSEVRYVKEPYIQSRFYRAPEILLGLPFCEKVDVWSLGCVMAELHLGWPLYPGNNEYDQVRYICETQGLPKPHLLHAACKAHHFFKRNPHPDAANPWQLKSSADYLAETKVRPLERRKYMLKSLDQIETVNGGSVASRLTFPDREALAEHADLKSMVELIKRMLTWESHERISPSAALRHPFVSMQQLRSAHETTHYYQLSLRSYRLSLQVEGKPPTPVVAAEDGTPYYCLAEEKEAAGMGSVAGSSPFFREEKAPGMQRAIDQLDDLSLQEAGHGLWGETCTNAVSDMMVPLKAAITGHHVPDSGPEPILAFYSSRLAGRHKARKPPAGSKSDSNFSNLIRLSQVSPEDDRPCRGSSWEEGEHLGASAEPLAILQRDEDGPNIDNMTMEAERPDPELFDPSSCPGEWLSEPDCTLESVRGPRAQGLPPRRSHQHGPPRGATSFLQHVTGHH
# [15] = target: T2, Homeodomain-interacting protein kinase 4 (Homo sapiens); details: at 1 µM
# [16] = target: Mitogen-activated protein kinase 9 (Homo sapiens) (UniProt P45984); details: at 0.1 µM
# [17] = target: Mitogen-activated protein kinase 9 (Homo sapiens) (UniProt P45984); details: at 1 µM
# [18] = target: Mitogen-activated protein kinase 1 (Homo sapiens) (UniProt P28482); details: at 0.1 µM
# [19] = target: Mitogen-activated protein kinase 1 (Homo sapiens) (UniProt P28482); details: at 1 µM
# [20] = target: Mitogen-activated protein kinase 3 (Homo sapiens) (UniProt P27361); details: at 0.1 µM;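 further: each value is a mean inhibition figure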
# Sequence of Mitogen-activated protein kinase 3 (Homo sapiens) (P27361 whole entry): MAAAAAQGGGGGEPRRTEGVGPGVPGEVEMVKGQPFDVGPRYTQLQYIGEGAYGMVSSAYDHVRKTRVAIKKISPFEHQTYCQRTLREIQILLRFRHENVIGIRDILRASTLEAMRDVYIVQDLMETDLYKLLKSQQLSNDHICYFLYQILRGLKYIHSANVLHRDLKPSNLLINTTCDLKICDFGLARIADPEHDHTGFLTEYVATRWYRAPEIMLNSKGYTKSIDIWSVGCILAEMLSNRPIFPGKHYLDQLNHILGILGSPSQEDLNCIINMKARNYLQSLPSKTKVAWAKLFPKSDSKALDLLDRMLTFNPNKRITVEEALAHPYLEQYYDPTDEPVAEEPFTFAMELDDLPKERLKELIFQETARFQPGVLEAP
# Sequence of Dual specificity tyrosine-phosphorylation-regulated kinase 1B (Homo sapiens) (Q9Y463 whole entry, looked up): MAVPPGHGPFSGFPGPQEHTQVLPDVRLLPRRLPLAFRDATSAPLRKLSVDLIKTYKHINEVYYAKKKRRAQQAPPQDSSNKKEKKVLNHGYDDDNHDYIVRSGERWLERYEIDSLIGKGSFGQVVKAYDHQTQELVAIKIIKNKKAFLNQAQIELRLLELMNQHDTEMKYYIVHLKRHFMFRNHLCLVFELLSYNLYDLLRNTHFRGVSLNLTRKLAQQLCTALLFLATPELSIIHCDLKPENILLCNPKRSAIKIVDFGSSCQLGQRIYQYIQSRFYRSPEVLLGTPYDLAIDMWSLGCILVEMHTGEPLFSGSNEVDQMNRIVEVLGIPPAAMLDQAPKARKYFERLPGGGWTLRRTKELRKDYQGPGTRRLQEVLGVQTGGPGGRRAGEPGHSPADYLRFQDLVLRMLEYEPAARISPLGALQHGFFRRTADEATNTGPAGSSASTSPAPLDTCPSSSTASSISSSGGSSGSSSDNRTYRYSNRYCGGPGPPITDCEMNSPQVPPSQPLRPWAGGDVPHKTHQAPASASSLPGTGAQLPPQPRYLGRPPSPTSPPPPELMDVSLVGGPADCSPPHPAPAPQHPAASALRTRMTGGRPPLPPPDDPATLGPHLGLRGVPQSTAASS
# Sequence of Mitogen-activated protein kinase 9 (Homo sapiens) (P45984 whole entry, looked up): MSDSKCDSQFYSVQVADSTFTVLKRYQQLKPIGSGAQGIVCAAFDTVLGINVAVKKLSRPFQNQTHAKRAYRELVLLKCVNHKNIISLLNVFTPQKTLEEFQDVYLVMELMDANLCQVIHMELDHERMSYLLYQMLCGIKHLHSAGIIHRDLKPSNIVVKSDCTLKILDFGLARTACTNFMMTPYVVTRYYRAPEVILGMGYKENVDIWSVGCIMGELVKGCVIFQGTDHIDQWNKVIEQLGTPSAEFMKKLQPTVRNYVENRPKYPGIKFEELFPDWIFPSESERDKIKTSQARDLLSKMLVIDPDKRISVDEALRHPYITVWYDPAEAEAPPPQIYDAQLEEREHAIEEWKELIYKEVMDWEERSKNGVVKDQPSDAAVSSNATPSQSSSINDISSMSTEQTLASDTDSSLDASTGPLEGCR
# Sequence of Glycogen synthase kinase-3 alpha (Homo sapiens) (P49840 2-483 limits assumed): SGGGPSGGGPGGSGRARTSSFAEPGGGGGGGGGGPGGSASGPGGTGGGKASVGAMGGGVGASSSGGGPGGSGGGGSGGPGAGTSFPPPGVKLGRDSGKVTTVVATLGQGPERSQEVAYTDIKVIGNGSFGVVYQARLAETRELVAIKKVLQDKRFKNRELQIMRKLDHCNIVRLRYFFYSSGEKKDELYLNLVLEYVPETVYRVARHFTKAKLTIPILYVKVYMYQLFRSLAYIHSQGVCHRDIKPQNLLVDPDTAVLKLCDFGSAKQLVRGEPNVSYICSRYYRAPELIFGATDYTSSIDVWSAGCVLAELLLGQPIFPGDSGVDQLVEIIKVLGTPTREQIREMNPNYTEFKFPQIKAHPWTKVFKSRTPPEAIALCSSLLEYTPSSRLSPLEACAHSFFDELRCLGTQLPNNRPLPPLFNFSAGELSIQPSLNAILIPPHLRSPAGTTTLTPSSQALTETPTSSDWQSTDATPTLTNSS
# Sequence of Dual specificity protein kinase CLK3 (Homo sapiens) (P49761 whole entry, looked up): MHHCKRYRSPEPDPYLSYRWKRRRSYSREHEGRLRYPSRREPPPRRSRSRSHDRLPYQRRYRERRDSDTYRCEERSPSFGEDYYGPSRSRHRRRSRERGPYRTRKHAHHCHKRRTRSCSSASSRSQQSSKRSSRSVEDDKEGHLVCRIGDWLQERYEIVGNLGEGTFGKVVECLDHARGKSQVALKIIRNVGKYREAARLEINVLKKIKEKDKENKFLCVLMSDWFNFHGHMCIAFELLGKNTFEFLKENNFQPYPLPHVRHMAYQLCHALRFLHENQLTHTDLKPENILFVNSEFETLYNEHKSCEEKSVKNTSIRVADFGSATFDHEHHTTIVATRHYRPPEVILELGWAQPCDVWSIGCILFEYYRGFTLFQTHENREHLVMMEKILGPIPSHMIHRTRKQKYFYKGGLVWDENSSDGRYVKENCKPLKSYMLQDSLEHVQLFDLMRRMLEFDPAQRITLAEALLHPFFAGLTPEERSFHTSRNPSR
# Sequence of Homeodomain-interacting protein kinase 1 (Homo sapiens) (Q86Z02 whole entry, looked up): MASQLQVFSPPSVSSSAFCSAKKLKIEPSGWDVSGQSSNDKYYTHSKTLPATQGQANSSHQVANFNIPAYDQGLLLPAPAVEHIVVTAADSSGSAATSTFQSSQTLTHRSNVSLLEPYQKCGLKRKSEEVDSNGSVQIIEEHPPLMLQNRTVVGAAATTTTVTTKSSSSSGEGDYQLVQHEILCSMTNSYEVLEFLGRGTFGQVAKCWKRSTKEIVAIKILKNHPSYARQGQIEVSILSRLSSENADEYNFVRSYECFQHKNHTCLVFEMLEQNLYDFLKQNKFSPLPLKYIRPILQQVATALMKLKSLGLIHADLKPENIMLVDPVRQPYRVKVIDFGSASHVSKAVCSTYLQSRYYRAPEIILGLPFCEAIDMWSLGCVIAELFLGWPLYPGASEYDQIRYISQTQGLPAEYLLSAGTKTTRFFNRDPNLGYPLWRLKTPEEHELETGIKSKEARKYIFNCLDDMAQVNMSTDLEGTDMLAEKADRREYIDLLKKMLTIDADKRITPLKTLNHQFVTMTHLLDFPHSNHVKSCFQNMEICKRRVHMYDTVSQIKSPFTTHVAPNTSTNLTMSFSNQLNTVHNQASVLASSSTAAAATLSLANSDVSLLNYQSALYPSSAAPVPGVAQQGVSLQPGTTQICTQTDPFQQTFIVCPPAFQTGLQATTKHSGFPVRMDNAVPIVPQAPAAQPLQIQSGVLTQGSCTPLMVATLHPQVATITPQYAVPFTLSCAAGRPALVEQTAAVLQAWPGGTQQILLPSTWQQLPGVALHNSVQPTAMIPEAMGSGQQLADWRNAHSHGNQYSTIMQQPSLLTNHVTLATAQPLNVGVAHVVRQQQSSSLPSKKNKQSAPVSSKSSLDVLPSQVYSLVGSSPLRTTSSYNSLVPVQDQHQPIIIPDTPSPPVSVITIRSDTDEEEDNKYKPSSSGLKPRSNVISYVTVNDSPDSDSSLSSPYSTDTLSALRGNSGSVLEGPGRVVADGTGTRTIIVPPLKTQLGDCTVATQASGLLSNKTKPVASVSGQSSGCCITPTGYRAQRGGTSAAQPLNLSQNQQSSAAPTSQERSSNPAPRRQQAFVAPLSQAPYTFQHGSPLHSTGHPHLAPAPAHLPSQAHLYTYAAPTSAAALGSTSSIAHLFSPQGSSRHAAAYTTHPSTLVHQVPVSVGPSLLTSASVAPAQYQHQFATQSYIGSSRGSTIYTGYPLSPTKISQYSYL
# Sequence of Glycogen synthase kinase-3 beta (Homo sapiens) (P49841 whole entry, looked up): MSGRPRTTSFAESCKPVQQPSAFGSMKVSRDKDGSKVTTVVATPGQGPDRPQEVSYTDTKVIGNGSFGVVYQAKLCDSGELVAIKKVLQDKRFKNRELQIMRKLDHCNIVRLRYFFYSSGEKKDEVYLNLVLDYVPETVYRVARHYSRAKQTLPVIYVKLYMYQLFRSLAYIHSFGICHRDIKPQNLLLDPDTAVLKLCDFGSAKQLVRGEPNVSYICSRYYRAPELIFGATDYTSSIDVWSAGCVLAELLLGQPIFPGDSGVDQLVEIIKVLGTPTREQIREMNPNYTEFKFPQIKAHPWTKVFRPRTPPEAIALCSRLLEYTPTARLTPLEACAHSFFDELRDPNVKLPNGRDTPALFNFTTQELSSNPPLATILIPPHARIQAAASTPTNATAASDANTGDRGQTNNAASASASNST
# Sequence of Mitogen-activated protein kinase 1 (Homo sapiens) (P28482 whole entry): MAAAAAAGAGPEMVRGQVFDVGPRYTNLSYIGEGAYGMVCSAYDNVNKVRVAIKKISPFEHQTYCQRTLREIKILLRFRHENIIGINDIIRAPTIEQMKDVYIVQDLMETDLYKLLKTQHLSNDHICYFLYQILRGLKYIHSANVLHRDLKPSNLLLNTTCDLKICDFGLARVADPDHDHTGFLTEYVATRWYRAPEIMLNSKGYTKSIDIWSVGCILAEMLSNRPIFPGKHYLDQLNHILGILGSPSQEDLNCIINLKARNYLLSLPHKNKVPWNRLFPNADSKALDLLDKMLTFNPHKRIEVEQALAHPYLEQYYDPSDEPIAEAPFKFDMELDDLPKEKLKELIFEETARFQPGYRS
Structure (SMILES),inhibition [1] [%],inhibition [2] [%],inhibition [3] [%],inhibition [4] [%],inhibition [5] [%],inhibition [6] [%],inhibition [7] [%],inhibition [8] [%],inhibition [9] [%],inhibition [10] [%],inhibition [11] [%],inhibition [12] [%],inhibition [13] [%],inhibition [14] [%],inhibition [15] [%],inhibition [16] [%],inhibition [17] [%],inhibition [18] [%],inhibition [19] [%],inhibition [20] [%]
COc1ccc2ncn(-c3cc(O[C@H](C)c4ccccc4Cl)c(C(N)=O)s3)c2c1,-2.47,-1.4,0.78,-5.09,-1.96,2.27,2.75,-1.42,1.7,-1.37,-0.28,-4.71,-1.67,0.62,5.59,2.17,-0.22,5.14,4.54,4.56
c1ccc(Oc2ccc(Nc3ncc(-c4ccccc4)o3)cc2)cc1,1.59,2.14,5.29,1.51,2.84,0.4,0.21,2,5.53,1.83,7.42,1.51,3.29,-0.61,1.2,0.54,2.94,-1.99,6.11,1.01
C[C@@H](Oc1cc(-n2cnc3ccc(OCC4CCN(C)CC4)cc32)sc1C(N)=O)c1ccccc1Cl,2.9,2.94,3.56,1.54,2.55,4.66,9.72,4.39,10.2,2.71,8.9,-1.26,8.77,3.09,21.8,7.22,10.9,7.6,8.78,4.68
C[C@@H](Oc1cc(-n2cnc3ccc(OC4CCN(C)CC4)cc32)sc1C(N)=O)c1ccccc1Cl,-2.38,-0.72,0.72,-4.55,-3.42,2.47,7.45,-1.18,-0.34,-1.76,-0.12,-4.32,2.08,3.54,28.7,1.24,5.06,5.74,6.64,3.11
O=C(Nc1ccc(Oc2ccc3[nH]c(NC(=O)c4ccccc4)nc3c2)cc1)Nc1cc(C(F)(F)F)ccc1F,3.71,1.94,4.75,0.86,3.47,2.36,3.65,3.49,8.16,3.19,7.73,-0.21,0.17,9.12,47.7,3.43,6.62,2.12,2.7,4.31
O=C(NCC1CC1)c1ccc(-c2cccc(C(=O)NC3CC3)c2)cc1,2.44,0.99,2.88,0.66,1.93,2.27,3.38,1.5,3.17,1.32,0.48,-0.22,5.27,2.02,5.47,3.38,2.6,1.42,1.43,1.22
CN(C)c1ccc2c(c1)/C(=C/Nc1ccc(S(N)(=O)=O)cc1)C(=O)N2,3.39,7.43,33.4,4.54,24.5,1.54,4.74,8.28,21.6,6.03,24.2,0.15,12,-0.09,6.94,3.27,2.71,1.12,2.53,0.06
O=C1Nc2ccc(I)cc2C1=Cc1cc(Br)c(O)c(Br)c1,-0.23,1.95,4.99,-0.26,3.56,4.72,8.06,0.99,5.19,0.29,5.98,-1.21,6.66,-0.29,6.76,5.13,7.68,2.02,4.96,3.73
COc1ccc2cc(-c3c(-c4ccncc4)nc(-c4ccc(S(C)(=O)=O)cc4C)n3C)ccc2c1,2.06,2.19,7.68,0.76,2.36,3.55,4.35,2.9,6.04,2.27,6.76,0.5,-0.46,-0.03,1.88,4.44,10.1,5.2,5.44,3.83
Cc1ccc(C(=O)NC2CCC2)cc1-c1ccc(C(=O)NCC2CC2)cc1,1.28,2.74,5.39,1.78,2.49,2.22,3.3,1.01,4.22,0.28,3.43,-0.93,2.06,-0.06,1.07,2.74,3.35,0.32,3.11,2.05
CCc1cccc(CC)c1/C=C/c1cncc(C(=O)NC)c1,1.66,1.88,5.03,1.08,3.49,2.13,2.5,2.14,6.98,2.21,7.96,1.64,7.03,1.04,4.82,4.45,7.37,1.29,1,2.05
NS(=O)(=O)c1ccc(N/N=C2\C(=O)Nc3ccc(C(=O)NCCCn4ccnc4)cc32)cc1,8.02,7.66,15.9,4.25,15.6,4.62,16.2,40.6,76,39.7,77.7,4.8,34.3,3.92,17.6,6.1,10.9,9.89,38.5,5.16

# From ChEMBL document CHEMBL1961873, “Compounds: GSK PKIS; Assays: Nanosyn kinase panel” (2012)
